Measurements: PubChem BioAssay
Several values for one entry are separate records, joined by “and”; a condition that tells them apart may be missing. Equal values may be shown once. For part of these data: Entries with a potency or affinity are not part of this list. Activity calls are given as the source filed them.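 Rule for the calls, unless noted: active = normalized viability below 100% at a tested concentration; inactive = the rest.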

Key:
[1] = P. berghei load reduction in hepatocytes – cell-based, HepG2, luciferase luminescence, HepG2 viability, primary screen (AID 624349; in the data active = parasite load remaining mostly below about 12%, no sharp cut-off; inactive = mostly above about 10%;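 note: 100% = mean of DMSO negative control wells on the same plate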); conditions: P. berghei liver stage in HepG2, luciferase luminescence, concentration not given here; parasite load remaining: stronger effect = lower value; viability: measured here: HepG2 viability without parasites
[2] = signal quenchers or enhancers, Cy5 substrate/SSB – biochemical, NIH Clinical Collection, E. coli SSB, artefact control for HCV NS3 helicase inhibitor project (AID 743268; call rule not given here); conditions: Cy5-oligo bound E. coli SSB, fluorescence interference
[3] = modulation of C. elegans fzo-1 (AID 1259413; call rule not given here;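 note: fzo-1 mutant C. elegans worms in liquid wells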); conditions: C. elegans fzo-1 modulator screen, mean read-out; stronger effect = higher value
[4] = drug combination growth inhibition, ovarian cancer – cell-based, oncology-focused library, rucaparib conditional, profiling panel (AID 1508598); conditions: patient-derived ovarian cancer cells, CellTiter-Glo viability, 144 h, stronger effect = lower value
[5] = galactose survival enhancers in mitochondrial complex I cybrids – cell-based, galactose medium, ATP luminescence, primary screen (AID 1645843;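 active = z-score of at least 1.8 in each of two replicates, scored against plate mean and spread of sample wells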;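 note: positive z means more ATP and so rescue of galactose-driven cybrid death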); conditions: complex I mutant cybrid cells, 72 h, stronger effect = higher value
[6] = test system: F380Y/beta1; experiment: BK channel mutant inhibitors and activators – cell-based, U2OS BacMam, thallium flux, beta subunits, selectivity assay, profiling panel (AID 1259406;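 active = thallium flux through the channel raised or lowered by more than 3 SD from vehicle-only wells, actives on both sides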;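 note: initial slope of Thallos dye fluorescence rise after thallium is added; log ratio against the mean of 0.3% DMSO vehicle wells on the same plate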); conditions: U2OS BacMam BK variants, at 30 µM
[7] = test system: F380Y/beta4; experiment: as above; conditions: U2OS BacMam BK variants, at 30 µM
[8] = test system: R275C; experiment: as above; conditions: U2OS BacMam BK variants, at 30 µM
[9] = test system: R275C/beta1; experiment: as above; conditions: U2OS BacMam BK variants, at 30 µM
[10] = test system: R275C/beta2Delta; experiment: as above; conditions: U2OS BacMam BK variants, at 30 µM
[11] = test system: R275C/beta4; experiment: as above; conditions: U2OS BacMam BK variants, at 30 µM
[12] = test system: R275C/Slo1WT/beta2; experiment: as above; conditions: U2OS BacMam BK variants, at 30 µM
[13] = compounds altering viability of human ES cells (AID 493140; call rule not given here;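 note: cells exposed to compounds for four days before counting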); conditions: human embryonic stem cell survival screen; stronger effect = higher value
[14] = blockers of polyQ-driven CASP3 activation – cell-based (AID 1583); conditions: polyglutamine-induced caspase-3 activation, cell assay; stronger effect = higher value;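 tested at 10 µM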
[15] = yeast 75Q aggregation reduction – 75Q-TubU reporter (AID 1593); conditions: Yeast 75Q polyglutamine aggregation reporter
[16] = restoration of touch response, mutant HTT neurons – whole organism, C. elegans mechanosensory neurons, N-terminal huntingtin (AID 1599); conditions: C. elegans polyQ-huntingtin mechanosensory neurons, stronger effect = higher value
[17] = blockers of cytochrome c efflux from mitochondria – biochemical, purified mitochondria (AID 1603); conditions: stronger effect = lower value;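 note: mouse liver mitochondria challenged with calcium chloride; signal normalized to the plate average as 100%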
[18] = polyglutamine aggregate formation blockers (AID 1604); conditions: polyglutamine-induced protein aggregation inhibition assay; stronger effect = higher value; tested at 2.5 µM
[19] = glutamate transport activators, MN-1 cells, MN-1 cell line (AID 1612); conditions: MN-1 motor neuron cells, stronger effect = higher value;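 note: tested at 1 µM final; 0% = mean of DMSO vehicle wells on each plate; positive means more glutamate uptake than control and negative means less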
[20] = 75Q-TubH aggregate inhibition, S. cerevisiae, yeast (AID 1616); conditions: S. cerevisiae 75Q-TubH polyglutamine aggregation suppression; stronger effect = higher value
[21] = at 0.000305 µM, OCI-C5x cells, with rucaparib 10 µM, 100% = cells with rucaparib alone
[22] = at 0.000305 µM, OCI-C5x cells, without rucaparib
[23] = at 0.000305 µM, OCI-P5x cells, with rucaparib 20 µM, 100% = cells with rucaparib alone
[24] = at 0.000305 µM, OCI-P5x cells, without rucaparib
[25] = at 0.00122 µM, OCI-C5x cells, with rucaparib 10 µM, 100% = cells with rucaparib alone
[26] = at 0.00122 µM, OCI-C5x cells, without rucaparib
[27] = at 0.00122 µM, OCI-P5x cells, with rucaparib 20 µM, 100% = cells with rucaparib alone
[28] = at 0.00122 µM, OCI-P5x cells, without rucaparib
[29] = at 0.00488 µM, OCI-C5x cells, with rucaparib 10 µM, 100% = cells with rucaparib alone
[30] = at 0.00488 µM, OCI-C5x cells, without rucaparib
[31] = at 0.00488 µM, OCI-P5x cells, with rucaparib 20 µM, 100% = cells with rucaparib alone
[32] = at 0.00488 µM, OCI-P5x cells, without rucaparib
[33] = at 0.0195 µM, OCI-C5x cells, with rucaparib 10 µM, 100% = cells with rucaparib alone
[34] = at 0.0195 µM, OCI-C5x cells, without rucaparib
[35] = at 0.0195 µM, OCI-P5x cells, with rucaparib 20 µM, 100% = cells with rucaparib alone
[36] = at 0.0195 µM, OCI-P5x cells, without rucaparib
[37] = at 0.0781 µM, OCI-C5x cells, with rucaparib 10 µM, 100% = cells with rucaparib alone
[38] = at 0.0781 µM, OCI-C5x cells, without rucaparib
[39] = at 0.0781 µM, OCI-P5x cells, with rucaparib 20 µM, 100% = cells with rucaparib alone
[40] = at 0.0781 µM, OCI-P5x cells, without rucaparib
[41] = at 0.313 µM, OCI-C5x cells, with rucaparib 10 µM, 100% = cells with rucaparib alone
[42] = at 0.313 µM, OCI-C5x cells, without rucaparib
[43] = at 0.313 µM, OCI-P5x cells, with rucaparib 20 µM, 100% = cells with rucaparib alone
[44] = at 0.313 µM, OCI-P5x cells, without rucaparib
[45] = at 1.25 µM, OCI-C5x cells, with rucaparib 10 µM, 100% = cells with rucaparib alone
[46] = at 1.25 µM, OCI-C5x cells, without rucaparib
[47] = at 1.25 µM, OCI-P5x cells, with rucaparib 20 µM, 100% = cells with rucaparib alone
[48] = at 1.25 µM, OCI-P5x cells, without rucaparib
[49] = at 5 µM, OCI-C5x cells, with rucaparib 10 µM, 100% = cells with rucaparib alone
[50] = at 5 µM, OCI-C5x cells, without rucaparib
[51] = at 5 µM, OCI-P5x cells, with rucaparib 20 µM, 100% = cells with rucaparib alone
[52] = at 5 µM, OCI-P5x cells, without rucaparib

CCCCCCNC(=O)n1cc(F)c(=O)[nH]c1=O
inactive: parasite load remaining [1] 405% and 109% | fluorescence ratio [2] 1.03 | mean signal [3] 292 | viability [4, 21] 125% | viability [4, 22] 114% | viability [4, 23] 108% | viability [4, 24] 129% | viability [4, 25] 128% | viability [4, 26] 121% | viability [4, 27] 115% | viability [4, 28] 115% | viability [4, 29] 115% | viability [4, 30] 125% | viability [4, 31] 108% | viability [4, 32] 117% | viability [4, 33] 114% | viability [4, 34] 113% | viability [4, 35] 107% | viability [4, 36] 113% | viability [4, 37] 134% | viability [4, 38] 117% | viability [4, 39] 103% | viability [4, 40] 117% | viability [4, 41] 133% | viability [4, 42] 112% | viability [4, 43] 101% | viability [4, 44] 112% | viability [4, 45] 129% | viability [4, 46] 128% | viability [4, 48] 104% | viability [4, 49] 223% | viability [4, 50] 172% | z-score [5] 1.85 | log fold change Tl+ flux [6] -0.0124 | log fold change Tl+ flux [7] -0.0261 | log fold change Tl+ flux [8] -0.0237 | log fold change Tl+ flux [9] 0.00244 | log fold change Tl+ flux [10] -0.0282 | log fold change Tl+ flux [11] -0.000915 | log fold change Tl+ flux [12] -0.00804
90% and 80.4%: viability [1]
active: viability [4, 47] 95.1% | viability [4, 51] 76.9% | viability [4, 52] 77.9%

CN(CCOc1ccc(CC2SC(=O)NC2=O)cc1)c1ccccn1 (centres undefined)
80.3% and 91.8% and 74.9%: viability [1]
active: viability [4, 23] 91.6% | viability [4, 24] 99.1% | viability [4, 31] 96.3% | log fold change Tl+ flux [6] 0.17 and 0.199 | log fold change Tl+ flux [9] 0.113 and 0.178
inactive: fluorescence ratio [2] 1.05 and 0.99 | mean signal [3] 290 | viability [4, 21] 112% | viability [4, 22] 124% | viability [4, 25] 116% | viability [4, 26] 133% | viability [4, 27] 104% | viability [4, 28] 108% | viability [4, 29] 123% | viability [4, 30] 129% | viability [4, 32] 106% | viability [4, 33] 114% | viability [4, 34] 137% | viability [4, 35] 108% | viability [4, 36] 116% | viability [4, 37] 106% | viability [4, 38] 128% | viability [4, 39] 103% | viability [4, 40] 113% | viability [4, 41] 110% | viability [4, 42] 148% | viability [4, 43] 106% | viability [4, 44] 119% | viability [4, 45] 107% | viability [4, 46] 131% | viability [4, 47] 101% | viability [4, 48] 115% | viability [4, 49] 106% | viability [4, 50] 133% | viability [4, 51] 103% | viability [4, 52] 116% | z-score [5] 0.19 and 0.27 | log fold change Tl+ flux [7] -0.0318 and 0.0667 | log fold change Tl+ flux [8] 0.0457 and 0.0237 | log fold change Tl+ flux [10] 0.0398 and 0.0538 | log fold change Tl+ flux [11] 0.0706 and 0.0705 | log fold change Tl+ flux [12] -0.0105 and 0.0261

COc1cc2nc(N(C)CCCNC(=O)C3CCCO3)nc(N)c2cc1OC (centres undefined)
inactive: survival [13] 6.42 | fluorescence ratio [2] 1.04 | mean signal [3] 257 | z-score [5] -0.01 and 0.43 | log fold change Tl+ flux [6] -0.0154 | log fold change Tl+ flux [7] 0.00267 | log fold change Tl+ flux [8] -0.0434 | log fold change Tl+ flux [9] 0.0106 | log fold change Tl+ flux [10] -0.00473 | log fold change Tl+ flux [11] -0.0149 | log fold change Tl+ flux [12] 0.00335

NCc1ccc(S(N)(=O)=O)cc1
-7.14%: glutamate uptake change [19]
0.88: cytochrome c release ratio [17]
1.05: aggregation suppression score [20]
-7.83: rescue above control [16]
-6.75%: inhibition [14]
active: log fold change Tl+ flux [10] 0.176
81.7%: inhibition of aggregation [18]
1.19: score [15]
inactive: survival [13] 13.4 | fluorescence ratio [2] 1.01 | mean signal [3] 250 | z-score [5] 1.92 | log fold change Tl+ flux [6] 0.0173 | log fold change Tl+ flux [7] -0.0354 | log fold change Tl+ flux [8] 0.00729 | log fold change Tl+ flux [9] -0.0404 | log fold change Tl+ flux [11] -0.0166 | log fold change Tl+ flux [12] -0.0456

N[C@@H](C(=O)N[C@@H]1C(=O)N2C(C(=O)O)=C(Cl)CS[C@H]12)c1ccccc1
inactive: survival [13] 9 and 6.75 | fluorescence ratio [2] 0.95 | mean signal [3] 277 | log fold change Tl+ flux [6] -0.0714 | log fold change Tl+ flux [7] -0.0331 | log fold change Tl+ flux [8] 0.0278 | log fold change Tl+ flux [9] 0.0103 | log fold change Tl+ flux [10] 0.0124 | log fold change Tl+ flux [11] -0.0176 | log fold change Tl+ flux [12] -0.0279

COc1ccccc1OCC(O)COC(N)=O (centres undefined)
88.8%: inhibition of aggregation [18]
1.68: rescue above control [16]
-5.42%: glutamate uptake change [19]
0.96: cytochrome c release ratio [17]
1.52: aggregation suppression score [20]
inactive: survival [13] 33.1 | fluorescence ratio [2] 1 | mean signal [3] 264 | z-score [5] 0.945 | log fold change Tl+ flux [6] 0.0402 | log fold change Tl+ flux [7] 0.0136 | log fold change Tl+ flux [8] 0.00553 | log fold change Tl+ flux [9] -0.013 | log fold change Tl+ flux [10] -0.018 | log fold change Tl+ flux [11] 0.0404 | log fold change Tl+ flux [12] 0.0176
1.41: score [15]
-7.05%: inhibition [14]
